Results on 20 molecules are retold here after PubChem BioAssay (EPA / NIEHS).

Inconclusive results are not listed. The source made the active and inactive calls. How the source made its calls: active means hit-call score of the fitted dose curve at least 0.9, where 1 is the maximum; inconclusive means response in the unintended direction; inactive means score below 0.9.

This assay deals with Luciferin 4-monooxygenase (Photinus pyralis) (UniProt P08659). As to the kind of experiment: CCTE_Simmons_QuantiLum_inhib_2: CCTE's Firefly Luciferase Inhibition Assay, Simmons Lab (AID 2283767).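 On AC50: potency for inhibitors that lower luciferase luminescence relative to DMSO.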 As for the experimental part: CCTE_Simmons_QuantiLum_inhib_2 is a biochemical, single-readout assay that uses purified luciferase enzyme in a cell-free assay.Measurements were taken 0.5 hour after chemical dosing in a 384-well plate.CCTE_Simmons_QuantiLum_inhib_2 is the assay component measured from the CCTE_Simmons_QuantiLum_inhib_2 assay. It is designed to make measurements of enzyme activity, a form of enzyme reporter, as detected with bioluminescence signals by Luciferase-coupled Quantilum levels technology. This is a secondary assay to CCTE_Simmons_AUR_TPO to evaluate nonspecific enzyme inhibition.Data from the assay component CCTE_Simmons_QuantiLum_inhib_2 was analyzed at the endpoint, CCTE_Simmons_QuantiLum_inhib_2, in the positive analysis fitting direction relative to DMSO as the negative control and baseline of activity. Using a type of enzyme reporter, measures of enzyme activity for loss-of-signal activity can be used to understand inhibition of firefly luciferase. This is an assay endpoint to indicate nonspecific protein inhibition for comparison to aeid 1508 for thyroperoxidase inhibition. To generalize the intended target to other relatable targets, this assay endpoint is annotated to the oxidoreductase intended target family, where the subfamily is monooxygenase.
Luciferin 4-monooxygenase (Photinus pyralis), sequence (P08659 whole entry, looked up): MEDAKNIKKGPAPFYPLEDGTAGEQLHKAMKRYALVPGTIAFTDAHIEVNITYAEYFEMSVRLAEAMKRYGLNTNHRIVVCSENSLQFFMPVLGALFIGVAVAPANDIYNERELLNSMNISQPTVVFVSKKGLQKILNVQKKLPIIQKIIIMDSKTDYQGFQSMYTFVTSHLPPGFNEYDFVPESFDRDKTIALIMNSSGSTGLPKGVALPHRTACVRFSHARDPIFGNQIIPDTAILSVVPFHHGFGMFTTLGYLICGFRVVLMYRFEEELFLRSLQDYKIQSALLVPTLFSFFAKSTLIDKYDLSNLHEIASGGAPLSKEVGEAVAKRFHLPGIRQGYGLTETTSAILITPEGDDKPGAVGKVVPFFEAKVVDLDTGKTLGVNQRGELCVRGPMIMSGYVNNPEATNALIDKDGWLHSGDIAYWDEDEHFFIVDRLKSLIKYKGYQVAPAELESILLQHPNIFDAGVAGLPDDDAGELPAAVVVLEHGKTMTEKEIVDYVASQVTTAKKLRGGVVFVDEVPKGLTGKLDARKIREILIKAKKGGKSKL
Quanti-Lum recombinant luciferase (Promega; Madison, Wisconsin) was diluted to 76.9 ng/ml with 200mM potassium phosphate buffer supplemented with 1 mg/ml bovine serum albumin and 65ul (5ng recombinant luciferase) per well was dispensed into opaque, white 384-well plates (Greiner, BioExpress) using an automated liquid handler (BioTek MicroFlo) with a plastic 5 ul tubing cassette. Test compounds were administered using the HDRT as described earlier to achieve a 0.5% final DMSO concentration. Microplates were incubated at 37C in the dark for 30min to mimic the AUR-TPO assay conditions. Luciferase detection reagent (25 ul per well; 9.2 mM dithiothreitol, 75uM Coenzyme A, 147uM dATP, 150uM D-luciferin, 8.9 mM Tricine, 297uM (MgCO3)4.Mg(OH)2.5H20, 742uM MgSO4, 27.8uM EDTA, pH 7.8, final assay concentrations) was then added using a BMG Clariostar plate reader equipped with syringe injectors (BMG LabTech; GmbH). Plates were read using a kinetic luminescence protocol (top read) whereby each well was individually injected with luciferase detection reagent immediately prior to measurement. Three biological replicates of technical singles were run for every chemical concentration tested. A titrated range of LUCINH2 served as a positive control on each plate of the luciferase inhibition screening assay. Test chemicals were administered as a titrated series of 8 concentrations from 5 nM up to 87.5 uM [final] for 30 minutes prior to single endpoint detection. Dimethylsulfoxide [DMSO] was used as the vehicle control. Luciferase Inhibitor I [2-(5-(2-Methoxyphenyl)-1,2,4-oxadiazol-3-yl)pyridine] was used as the positive control and was administered as a titrated series of 8 concentrations from 1 nM up to 100 uM [final].
`CCCCCCCOC(=O)c1ccc(O)cc1`: the AC50 (as a rule, the concentration at which the activity in the assay is half-maximal) was 76.7 µM (active).
Turning to `N#Cc1ccc(C(c2ccc(C#N)cc2)n2cncn2)cc1`, the outcome was inactive.
For the molecule `COc1ccc(C(=O)c2ccccc2)c(O)c1`, the AC50 was 53.6 µM (active).
As for `O=c1c(O)c(-c2ccc(O)cc2O)oc2cc(O)cc(O)c12`, the AC50 is 68.3 µM (active).
On to `CC1=NN(c2ccc(S(=O)(=O)O)cc2)C(=O)C1N=Nc1ccccc1` (stereo not given), for which the molecule was called inactive.
On to `CCCCC/C=C\C/C=C\CCCCCCCC(=O)O`, for which the result was inactive.
On to `CC(CCC(=O)O)(c1ccc(O)cc1)c1ccc(O)cc1`, for which the outcome was inactive.
Regarding `CCc1occc(=O)c1O`, the molecule was classed as inactive.
`C/C=C/C=C/CCCCCCCO`: the outcome was inactive.
Regarding `CCCCC1C(=O)N(c2ccccc2)N(c2ccccc2)C1=O`, the molecule was called inactive.
`COC(=O)c1ccccc1C`: the molecule was classed as inactive.
For the molecule `CN(C)c1ccc2nc3ccc(=[N+](C)C)cc-3sc2c1`, the AC50 is 0.676 µM (active).
On to `O=C(O)c1cc(O)c2ccccc2c1O`, for which the half-maximal activity concentration (AC50) was 39.9 µM (active).
For the molecule `CC(C)c1ccc(O)c(C(C)C)c1`, the result was inactive.
For the molecule `CCCCCCOc1ccc(N)cc1`, the AC50 was 28.7 µM (active).
With `CCCCCCCCCCCCc1ccc(O)cc1`, the molecule was called inactive.
Regarding `COc1ccc(-c2coc3cc(O)cc(O)c3c2=O)cc1`, the concentration at half-maximal activity (AC50) is 9.08 µM (active).
Regarding `O=S(=O)(O)c1ccc(N=Nc2c(O)ccc3ccccc23)cc1`, the half-maximal activity concentration (AC50) was 24.3 µM (active).
The same measure, in the same setting: for `c1ccc(Nc2cccc3ccccc23)cc1` the value was 53.8 µM (active).
For the molecule `CC(C)(c1ccccc1)c1ccc(Nc2ccc(C(C)(C)c3ccccc3)cc2)cc1`, the concentration at half-maximal activity (AC50) is 53.8 µM (active).
